CtBP-E1A blk = CtBP/E1A binding inhibition | AID 651724 | AlphaScreen GST-E1A/His-CtBP binding, 1536-well; stronger effect = lower value | hit rate 0.49% among 340,000 | activity change, % (no concentration beside the values); in the data active means activity change below about -65%; inconclusive means mostly about -30% to -63%; further: on the % scale 0 is the no-effect control and ±100 the full control effect
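AlphaScreen with 125 nM GST-E1A and 125 nM His-CtBP (5X stocks) in Tris pH 8.0, 300 mM NaCl, BSA, Tween 20, TCEP. Compounds preincubated 2 h at 37 deg C, then glutathione donor/nickel acceptor beads added for 1 h at 37 deg C in dark.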
VP16 counter = Gal4-VP16 reporter inhibition counter-screen; Drosophila S2 Gal4-VP16 UAS-luciferase, luminescence, 20 h; Potency, µM (titrated, usually from 53.6 µM), for inactives: at the top dose activity, negative = inhibition, actives largely listed as inhibitors; hit rate 3.5% among 310,000; AID 2546;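 further: Gal4-VP16 expression switched on by copper sulfate through the metallothionein promoter; potency means the concentration at half of the fitted maximal effect; on the % scale 0 is the no-effect control and ±100 the full control effect; nearly all actives have a fitted effect of over 50% in size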
Six1-Eya2 blk = inhibitors of human Six1/Eya2 interaction | Q15475+O00167 | AlphaScreen GST-Six1/His-Eya2 binding, biochemical; stronger effect = lower value | activity change, % (concentration not given with the values) | hit rate 0.56% among 360,000; in the data active means activity change below about -65%; inconclusive means mostly about -30% to -63%; further: on the % scale 0 is the no-effect control and ±100 the full control effect
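Compounds are tested against tagged Six1 and Eya2 proteins bridged by glutathione donor and nickel acceptor beads; after a one-hour incubation at 37 °C without light, AlphaScreen emission is recorded.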
RORgamma inh = blocks mouse ROR gamma transcriptional activity; Drosophila S2 Gal4-RORgamma UAS-luciferase reporter, 20 h; Potency, µM (titrated, usually from 53.6 µM), inactives show at the highest dose activity change, negative = inhibition, hits mostly inhibitors; hit rate 5.4% among 310,000; AID 2551; further: potency means the concentration at half of the fitted maximal effect; on the % scale 0 is the no-effect control and ±100 the full control effect; nearly all actives have a fitted effect of over 60% in size
Target sequence (P51450 whole entry, looked up, the tested form may be a part): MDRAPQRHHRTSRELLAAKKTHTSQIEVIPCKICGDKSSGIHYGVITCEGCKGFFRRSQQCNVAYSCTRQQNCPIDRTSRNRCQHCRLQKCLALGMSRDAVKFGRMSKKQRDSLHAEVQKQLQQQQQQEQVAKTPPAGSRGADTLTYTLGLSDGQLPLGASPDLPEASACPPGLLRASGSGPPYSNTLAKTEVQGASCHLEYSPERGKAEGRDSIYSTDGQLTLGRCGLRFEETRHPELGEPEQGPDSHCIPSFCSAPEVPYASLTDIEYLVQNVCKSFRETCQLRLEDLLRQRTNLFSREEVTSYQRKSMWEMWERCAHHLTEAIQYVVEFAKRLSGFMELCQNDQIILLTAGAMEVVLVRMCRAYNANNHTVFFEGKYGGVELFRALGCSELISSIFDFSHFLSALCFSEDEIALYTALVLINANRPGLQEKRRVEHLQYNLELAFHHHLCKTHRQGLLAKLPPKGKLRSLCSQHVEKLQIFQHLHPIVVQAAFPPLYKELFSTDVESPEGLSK
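Stably transfected Drosophila Schneider cells are the test system, with ROR gamma fused to Gal4 and luciferase under UAS control; luminescence is read after 20 hr of 700 uM copper sulfate induction at ambient temperature.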
p53 reactivation = re-activators of mutant p53. AID 504706. Potency, µM (highest dose often 92.2 µM), without a hit: top-dose activity change, positive = activation, usual class: activators. hit rate 0.063% among 320,000. H1299 p53-A138V BP100-luciferase reporter, luminescence, 24 h; further: potency means the concentration at half of the fitted maximal effect; % of control where 0% means no effect; nearly all actives have a fitted effect of over 45% in size
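H1299 (p53-null), stable ts p53-A138V + BP100-Luc; 1000 cells/well, Opti-MEM/10% FBS; cpd 4 pt, 1:5; 24 h, 37 deg C, 5% CO2; detection reagent 10 min RT; luminescence.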
The depositor's hits bear a star; [ ] = another dose, or the depositor's remark. Sampled rows, rich in hits. Any-hit rate of the full collection: about 5.4%. Unless noted, the call rests on the fitted dose curve; in most records, active means well fitted curve in the direction sought with a large enough effect; inconclusive means small, poorly fitted or top-dose-only effect, or another doubt; inactive means no such curve, though single readings can be large; an effect the other way counts as inactive or inconclusive.

For Cc1ccc(C)c(NC(=S)c2ccccn2)c1 the results were CtBP-E1A blk -67.3*, VP16 counter 1.26µM*, Six1-Eya2 blk inconclusive, RORgamma inh 0.316µM* and p53 reactivation inconclusive.
Screening COC(=O)c1ccc(NC(=O)CCS(=O)(=O)c2ccc3c(c2)NC(=O)C(C)S3)cc1 (configuration not stated) returned CtBP-E1A blk -8.5, VP16 counter 7.08µM*, Six1-Eya2 blk -0.8, RORgamma inh -38.8% and p53 reactivation -6.0%.
`CSc1ncccc1C(=O)Nc1cccc(S(=O)(=O)N(C)c2ccccc2)c1` gave CtBP-E1A blk -20.1, Six1-Eya2 blk -3.4 and p53 reactivation -13.6%.
For COCCNC(=S)N/N=C/c1ccccc1C(=O)O the results were CtBP-E1A blk 0.5, VP16 counter 0.1%, Six1-Eya2 blk 3.6, RORgamma inh 12.3% and p53 reactivation -1.9%.
O=C1NN=COc2ccccc21 was read as CtBP-E1A blk -5.0, VP16 counter -5.1%, Six1-Eya2 blk 0.0, RORgamma inh 12.6µM* and p53 reactivation -2.5%.
CCCN(CCC)C(=O)c1ccc2nc(-c3ccc(OC)c(OC)c3)c(-c3ccc(OC)c(OC)c3)nc2c1 was read as VP16 counter 2.9%, Six1-Eya2 blk 24.5, RORgamma inh 7.3% and p53 reactivation -7.6%.
O=C(NC1CC1(c1ccccc1)c1ccccc1)c1ccccc1 (configuration not stated) was read as CtBP-E1A blk 3.8 and Six1-Eya2 blk 0.1.
For COc1ccc(C2/C=C\CN(C(=O)C3CC3)[C@H](Cc3ccccc3)C(=O)N2Cc2ccc(F)cc2)cc1 (some centres not stated) the results were CtBP-E1A blk -14.7, VP16 counter -19.7%, Six1-Eya2 blk -7.5, RORgamma inh 11.2µM* and p53 reactivation 3.7%.
Screening c1ccc(-c2csc3ncnc(N4CCc5ccccc5C4)c23)cc1 returned CtBP-E1A blk 7.5, VP16 counter 12.6µM*, Six1-Eya2 blk -5.4, RORgamma inh inconclusive and p53 reactivation -1.5%.
Screening CC1=CC(C)(C)NC(=S)N1c1ccc(N(C)C)cc1 returned CtBP-E1A blk -0.1 and Six1-Eya2 blk -2.2.
Screening COc1cccc(-c2csc(N3CCN(C(=S)Nc4ccccc4OC)CC3)n2)c1 returned CtBP-E1A blk 6.2, VP16 counter inconclusive, Six1-Eya2 blk -16.9, RORgamma inh 7.94µM* and p53 reactivation 0.9%.
Screening CCC(=O)NC(=S)Nc1cccc(NC(=O)c2ccccc2)c1 returned CtBP-E1A blk 9.0, VP16 counter inconclusive, Six1-Eya2 blk 27.8, RORgamma inh 5.01µM* and p53 reactivation 9.3%.
O=C(O)COc1nn(Cc2ccccc2)c2ccccc12 was read as VP16 counter 5.4% and RORgamma inh 16.8%.
`O=C(NC(=S)Nc1ccccc1N1CCCCC1)c1ccccc1` gave VP16 counter 7.94µM*, Six1-Eya2 blk -2.3, RORgamma inh 1.41µM* and p53 reactivation 10.7%.
O=C(Nc1ccccc1O)c1c(O)c2c([nH]c1=O)CCCC2 was read as CtBP-E1A blk -15.7, VP16 counter inconclusive, Six1-Eya2 blk -6.2, RORgamma inh -36.4% and p53 reactivation 13.5%.
For O=C(NCCCn1ccnc1)c1nn2c(C(F)(F)F)cc(-c3ccccc3)nc2c1Cl the results were CtBP-E1A blk -16.2, VP16 counter 7.5%, Six1-Eya2 blk -9.5, RORgamma inh -0.6% and p53 reactivation -3.2%.
Cc1cc(C)c2[nH]c(O)c(N=NC(=S)NCC3CCCO3)c2c1 (configuration not stated) was read as CtBP-E1A blk -8.9, VP16 counter 7.08µM*, Six1-Eya2 blk -9.5, RORgamma inh 5.01µM* and p53 reactivation 1.4%.
Screening CCCCNC(=O)CCC(=O)Nc1ncc(-c2ccc(C)cc2)n1C returned CtBP-E1A blk -1.3, VP16 counter 3.98µM*, Six1-Eya2 blk -2.8, RORgamma inh 2µM* and p53 reactivation 6.7%.
Screening CCOC(=O)[C@]12CCCC=C1N(CCC1=CCCCC1)C(=O)[C@H](CC(=O)NCC1CCCCC1)C2 returned CtBP-E1A blk 1.1 and Six1-Eya2 blk 1.9.
For CC[C@]1(C(=O)OC)[C@H]2C(=O)N(C)C(=O)[C@H]2[C@H]2CN=C(SCc3ccc(OC)cc3)N21 the results were CtBP-E1A blk -18.7, Six1-Eya2 blk -12.6 and p53 reactivation 7.7%.
For Cc1ccccc1-c1cc(N(C)Cc2ccco2)ncn1 the results were VP16 counter -7.8% and RORgamma inh 13.7%.
For COc1cc(C2CC(=O)Oc3cc(C)c(Cl)c(C)c32)cc(OC)c1OC (configuration not stated) the results were CtBP-E1A blk -14.5, Six1-Eya2 blk -2.4 and p53 reactivation -7.4%.
For O=C(O)c1cc(-c2ccc3ccccc3c2)nc2ccc(F)cc12 the results were CtBP-E1A blk 0.3, VP16 counter -26.7%, Six1-Eya2 blk 2.2, RORgamma inh 22.4µM* and p53 reactivation inconclusive.
Screening CC1C/C(=N/Nc2nc3ccccc3[nH]2)CC(C)(C)C1 (configuration not stated) returned CtBP-E1A blk -10.2, VP16 counter 8.91µM*, Six1-Eya2 blk -3.6, RORgamma inh 3.16µM* and p53 reactivation 2.2%.
For CC(=O)c1ccccc1NS(C)(=O)=O the results were CtBP-E1A blk 10.1, VP16 counter -3.4%, Six1-Eya2 blk 1.1, RORgamma inh -3.2% and p53 reactivation -3.3%.
`Cc1cc(C)cc(OCCCn2ccnc2)c1` gave CtBP-E1A blk -7.5 and Six1-Eya2 blk -2.4.
`O=C(C[n+]1ccccc1)N/N=C/c1cccc(Cl)c1Cl` gave VP16 counter 0.0%, Six1-Eya2 blk -3.6, RORgamma inh 20.5% and p53 reactivation -4.3%.
CCOC(=O)c1ccc(NC(=O)c2nc[nH]c2C(=O)N[C@@H](Cc2ccccc2)C(=O)OC(C)(C)C)cc1 was read as CtBP-E1A blk -9.3, VP16 counter 7.08µM*, Six1-Eya2 blk inconclusive, RORgamma inh 2.82µM* and p53 reactivation -0.3%.
